# Source: PubChem BioAssay AID743449 (Broad Institute, 2014)
# About 90 (0.9%) of roughly 9,900 compounds were called active. Roughly 2% stayed inconclusive and do not appear here.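 Rule for the calls: active = mean normalized replicate activity at least 50 and at least half of replicates each reaching 50; inconclusive = only one of the two criteria met; inactive = neither criterion met.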 The list comes from a sample in which actives are over-represented; it also holds similar structures and randomly drawn compounds.
# Experiment: YAP1 pathway inhibitors via CTGF transcript, primary screen, DLD1 colon cancer cells, RT-qPCR, single point (AID 743449);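 note: 0% = neutral control wells and 100% = dasatinib control wells; higher means stronger suppression of CTGF expression like dasatinib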
# Settings: DLD1 CTGF mRNA qPCR, 24 h; at 12.5 µM; active compounds read high
row,Structure (SMILES),inhibition
1,C/C=C/c1ccc([C@H]2[C@H](CO)N3CCCCN(C(=O)Cc4cccnc4)C[C@@H]23)cc1,13.9% (inactive)
2,O=C(Cc1ccncc1)N1CCCCN2[C@H](CO)[C@@H](c3ccc(C#Cc4ccccc4F)cc3)[C@H]2C1,54.3% (active)
3,COc1cccc(-c2ccc([C@H]3[C@H]4CN(C(=O)Cc5ccncc5)CCCCN4[C@H]3CO)cc2)c1,76.7% (active)
4,O=C(Cc1ccncc1)N1CCCCN2[C@@H](CO)[C@@H](c3ccc(C#Cc4ccccc4F)cc3)[C@@H]2C1,27.9% (inactive)
5,O=C(Cc1ccncc1)N1CCCCN2[C@H](CO)[C@@H](c3ccc(C#Cc4ccccc4F)cc3)[C@@H]2C1,39.4% (inactive)
6,O=C(Cc1ccncc1)N1CCCCN2[C@H](C1)[C@H](c1ccc(C#Cc3ccccc3F)cc1)[C@@H]2CO,104% (active)
7,O=C(Cc1ccncc1)N1CCCCN2[C@H](C1)[C@@H](c1ccc(C#Cc3ccccc3F)cc1)[C@@H]2CO,12.4% (inactive)
8,C/C=C/c1ccc([C@H]2[C@@H](CO)N3CCCCN(C(=O)Cc4cccnc4)C[C@@H]23)cc1,-13.7% (inactive)
9,O=C(Cc1ccncc1)N1CCCCN2[C@@H](CO)[C@H](c3ccc(C#Cc4ccccc4F)cc3)[C@@H]2C1,22.3% (inactive)
10,O=C(O)[C@H]1[C@H](CO)[C@H]2Cn3c(ccc(-c4ccncc4)c3=O)[C@@H]1N2S(=O)(=O)c1ccccc1F,-4.67% (inactive)
11,O=C([C@H]1N[C@H]2c3cccc(=O)n3C[C@H]2[C@@H]1CO)N1CCCCC1,-21.1% (inactive)
12,COc1ccccc1CN1[C@H](CO)[C@H](c2ccccc2)C12CN(C(=O)Cc1ccccc1)C2,-16.1% (inactive)
13,COc1cccc(-c2ccc([C@@H]3[C@@H](CO)N4CCCCN(C(=O)Cc5ccncc5)C[C@@H]34)cc2)c1,32.9% (inactive)
14,COc1cccc(-c2ccc([C@H]3[C@@H](CO)N4CCCCN(C(=O)Cc5ccncc5)C[C@@H]34)cc2)c1,18.9% (inactive)
15,C[C@@H]1CN([C@@H](C)CO)C(=O)CCCn2nncc2CO[C@H]1CN(C)C(=O)Oc1cccc2ccccc12,-0.0735% (inactive)
